Laboratory results published in PubChem BioAssay (NCI).
This is part of a sample that, as a whole, favours compounds with a hit. Of some 83,000 tested, about 20% had one in any assay.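 Results are percent growth after 48 hours of single-concentration exposure. 100 means growth as in untreated cells, lower positive values show inhibition; negative values down to -100 show cell death.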 Unmarked numbers belong to inactive results. The source made the active and inactive calls. Rule for the calls: active = growth percent below 10; inactive = the rest.

These molecules were tested on HL-60(TB) leukemia (assay: NCI-60 one-dose screen, 48 h (100 = growth as untreated, 0 = no growth, -100 = all killed)). Conditions: 10 µM unless noted.

Compound | growth
N/C(=N\c1nc2ccccc2[nH]1)NC(=O)Cc1cccc2ccccc12 | 82.4%
CN1CCN(CCCOc2cccc3nc(Nc4cc(Cl)cc(Cl)c4)ccc23)CC1 | 56.4%
COc1cc(C[C@H]2COc3cc(O)cc(O)c3C2=O)ccc1O | -35.5% (active)
Nc1ccccc1C#C/C=C\C#Cc1cccc(O)c1 | 12.6%
CC(=O)OCC1SC(OC(C)=O)C(NC(=O)/C=C/CCl)C(OC(C)=O)C1OC(C)=O (stereo not given) | 79.9%
CCOC(=O)CC1CSC(c2cccc(Cl)c2)=N1 (stereo not given) | 98.8%
Fc1ccc(NCc2cn(-c3ccccc3)nc2-c2ccc(OCc3ccccc3)cc2)cc1Cl | 79.5%
COc1ccc(/C=C/C(=O)c2c(O)c(C)c(O)c3c2OC2=CC(O)=C(C(C)=O)C(=O)[C@]23C)cc1 | -34.6% (active)
COc1ccc(-c2c(C)nn3c(NCCN4CCOCC4)cc(C)nc23)cc1OC | 107%
Cc1ccc(C(=O)N/N=C/c2cccc(Oc3ccccc3)c2)cn1 | 9.21% (active)
COC(=O)/C=C1/SC(=NCc2ccccc2)N(CCc2c[nH]c3ccccc23)C1=O | 79.8%
CCCCCCCCc1ccc(OCCOCC[N+](C)(C)CC)cc1 (tested in a mixture with another compound) | 2.54% (active)
Nc1cc(-c2ccc(Cl)cc2)nn1-c1nc(-c2ccc(Br)cc2)cs1 | 96.3%
O=C1NCC(=O)N(Cc2ccco2)[C@H]1Cc1ccccc1 | 102%
O=C(CCCCCCSc1nc(-c2ccccc2)cc(-c2ccc(Cl)cc2)n1)NO | -37.5% (active)
Cc1cnc(/C=N\NC(N)=S)c2cccc(N)c12 | -29.7% (active)
O=C(COc1cc(O)c2c(=O)cc(-c3ccccc3)oc2c1)Nc1ccccc1 | 74.5%
COc1cc(/C=C/C(=O)c2c(C)nc3ccccc3c2C)ccc1OCCCCOc1cc2c(cc1OC)C(=O)N1CCC[C@H]1C=N2 | -34.1% (active)
O=S(=O)(NCCCNc1nccc(-c2cn(-c3ccccc3)nc2-c2ccc(Cl)c(O)c2)n1)c1ccccc1 | 83.4%
O=C(Cc1ccccc1)Nc1nnc(NC2CCN(c3nnc(NC(=O)Cc4ccccc4)s3)CC2)s1 | 96.7%

Compound | growth
CCCCCOC(=O)c1c(C)[nH]c(/C=C2\N=C(c3ccc[nH]3)C=C2OC)c1C | -14.7% (active)
O=C(O)c1cn(C2CC2)c2cc(N3CCN(C(=O)C[n+]4ccccc4)CC3)c(F)cc2c1=O | 112%
N#CC(=S)Nc1ccc(Cl)c(Cl)c1 | 8.99% (active)
O=C(NN=C1CCCCC1)C(=O)NN=C1CCCCC1 | 81.5%
CC(C)=CCC[C@](C)(O)[C@H]1CC[C@]2(C)[C@@H]1CC[C@@H]1[C@@]3(C)C/C(=C/c4cccc([N+](=O)[O-])c4)C(=O)C(C)(C)[C@@H]3CC[C@]12C | 68.4%
CC(=O)[C@@H]1CC[C@]2(COS(=O)(=O)c3ccc(C)cc3)CC[C@]3(C)[C@H](CC[C@@H]4[C@@]5(C)CCCNC(C)(C)[C@@H]5CC[C@]43C)[C@@H]12 | 28.1%
CCN(CC)CCOc1ccc(/C(=C(\C)c2ccc(OC)c(F)c2)c2ccc(Cl)cc2)cc1 | 68.6%
Cc1cccc(-c2cn3ccnc3c(-c3ccc4ncn(Cc5ccccc5)c4c3)n2)c1 | 81.8%
O=C1C(c2ccccc2)C2C=CC(C2)N1O (stereo not given) | 93%
CCCCn1c(C)nc2cc(Nc3nc(N4CCCCC4)nc4nc[nH]c34)ccc21 | 78.4%
Cn1ncc2c(=O)nc3c(-c4ccccc4)n[nH]n3c21 | 107%
CCOC(=O)c1cc(C(=O)c2ccc(Br)cc2)n2ccc(/C=C/c3cc[n+](CC(=O)c4ccc(OC)cc4)cc3)cc12 | 58.1%
Cc1cc(Cl)nc(NCc2cc(Nc3ccnc4cc(Cl)ccc34)ccc2F)n1 | 42.4%
CCOC(=O)/C(=C(/C)NCC(C)C)c1cc(O)c(O)c2c(C)cc(=O)[nH]c12 | -6.69% (active)
N#Cc1c(N)nc2c(c(-c3ccc(Cl)cc3)nn2-c2ccccc2)c1C#N | 98.9% [100 µM]
N#Cc1ncc(-c2ccc(C(F)(F)F)cc2)c(NC2CCCCCC2)n1 | 6.7% (active)
O=C(/C=C/C=C/c1c(C2CC2)nc2ccccc2c1-c1ccc(F)cc1)c1cccs1 | -17.5% (active)
COC(=O)[C@]12CC[C@@H](C)[C@H](C)[C@@H]1C1=CC[C@@H]3[C@@]4(C)C(c5ncon5)=C[C@@](C)(CO)C4=CC[C@@]3(C)[C@]1(C)CC2 | -33.9% (active)
COc1ccc(-c2cc(-c3cccnc3)nc3sc4c(Cl)nnnc4c23)cc1OC | 85.4%
COc1cc2c(cc1OC)C(=O)/C(=C/c1cccc(OCC(=O)c3ccccc3)c1)C2 | 89.8%
